The record followed here is ChEMBL document CHEMBL4513216, “Probing the Open Global Health Chemical Diversity Library for Multistage-Active Starting Points for Next-Generation Antimalarials” (ACS Infect Dis, 2020).

Screen size: about 69,000 compounds; about 8,600 (12%) showed an effect of 50% or more. Many of the other results were omitted from the sample, so strong results are more common in it than they were.

This assay deals with Plasmodium berghei. Nature of the assay: Screen against P. berghei liver stage (PbLuc), transformed with Luciferase, at 10uM. Type of assay: functional, HepG2. The conditions noted are these: tested at 10 uM.
Consider `O=C(Cn1cnc2ccsc2c1=O)NCCCc1nnc2ccccn12`, for which the INHIBITION is given as 34.3%.

As for `Cc1ccccc1-c1noc(-c2ccc(NCC3COCCO3)nc2)n1` (stereo not drawn), the INHIBITION stood at 32.3%. As for `CCNC(=O)N1CCC(NC(=O)NCCc2ccc(C)cc2C)C1` (stereo not drawn), the INHIBITION turned out to be 51.7%. On to `CNc1cc(-c2ccncc2)ncn1`, for which the INHIBITION was 24.8%.

With `CCOC[C@@H]1CC[C@H]2[C@H](CCN2S(=O)(=O)Cc2ccccc2)O1`, the INHIBITION was 57.1%. Take `O=C(Cn1nc(Br)nc1Br)N1CCCC1`: the INHIBITION was 27.4%. The value for `COc1cc2nc(C)n(CC(=O)NCCO)c(=O)c2cc1OC` was 4.82%; that for `COc1cccc(Cn2ncnc2CCC(C)N2CCN(C)CC2)c1` (stereo not drawn) was 72%. Consider `COCCCNC1N=C(n2nc(C)cc2C)Nc2sc3c(c21)CCCC3` (stereo not drawn), for which the INHIBITION is 88.8%.

As to `CC(C)N(C(=O)c1ccccc1-c1nc2c([nH]1)CCNC2)C(C)C`, the INHIBITION is 54.5%. With `Cn1cc(NC(=O)N2CCN(Cc3cscn3)CC2)ccc1=O`, the INHIBITION worked out at 48.3%. Take `CCC[C@@H]1CN(Cc2ccc(N(C)C)nc2)C[C@H]1N(C)C`: the INHIBITION is listed as 36.5%. Turning to `C=c1ncsc1=C1NN=C(C2CCCN2C(=O)CCn2ccc(C)n2)O1` (stereo not drawn), the INHIBITION is 21.95%. For `CCN1CCCC2(CCN(Cc3nnc(C4CC4)o3)C2)C1=O` (stereo not drawn), the INHIBITION is given as -9.18%. As for `CCOC(=O)C1(NC(=O)CCNc2cc(C)ccc2OC)CCCCC1`, the INHIBITION was -7.77%. Regarding `COc1ccc(-c2noc(-c3ccc(N4CCC[C@H]4CO)nc3)n2)cc1`, the INHIBITION is given as 84.8%. As to `CC(C)NC1CCc2c(ccc(=O)n2CCN(C)C)C1` (stereo not drawn), the INHIBITION was determined as -33%. Consider `CC(C)N(C)Cc1nnc2n1CCN(CC1CC1)CC2`, for which the INHIBITION is on record as 20.1%.

With `CSCC(=O)N1CCCC(CO)(CC2CC2)C1` (stereo not drawn), the INHIBITION is given as 41.2%. Take `Cn1ccnc1CN1CC[C@H](O)[C@@H](n2ccc(=O)[nH]c2=O)CC1`: the INHIBITION is 22%. Take `O=C(O)C1(Cc2ccc(-c3cccs3)cc2)CCNC1` (stereo not drawn): the INHIBITION is 35.55%. Regarding `OC(COCc1cccs1)Cn1cc(Br)cn1` (stereo not drawn), the INHIBITION is given as -28.4%. `Cc1cccn2c(CNC(C)CCn3cccn3)cnc12` (stereo not drawn): the INHIBITION is 32.3%. In the case of `CCC(Nc1cccc(OC)c1)C(=O)NCc1nc(C)cc(=O)[nH]1` (stereo not drawn), the INHIBITION is on record as 36.4%.

With `O=C(COCC(F)(F)F)N1CCCC(n2cccn2)C1` (stereo not drawn), the INHIBITION came to 39.5%.

For `Cc1cccc(-c2nnn3c2COC(CNC(=O)N2CCCC2)C3)c1` (stereo not drawn), the INHIBITION is given as 62.9%.

Take `O=C(c1ccco1)N1CCO[C@@H]2CNCC[C@@H]2C1`: the INHIBITION came out at -0.388%.

Turning to `COc1nn(C)c2c1CCCN(C(=O)c1cccc3cccnc13)C2`, the INHIBITION is 14%. As to `CC(NCc1cc(O)c2cccc(F)c2n1)c1ccccc1O` (stereo not drawn), the INHIBITION is listed as 25%. Turning to `CS(=O)(=O)c1ccc(C(=O)NCCNc2ncccn2)cc1`, the INHIBITION stood at -5.07%. As to `Fc1ccccc1CN1CCCC2(CCN(c3ncccn3)CC2)C1`, the INHIBITION worked out at 30.3%.

`O=C(c1cc(C2CC2)on1)N1CCCC(n2cccn2)C1` (stereo not drawn): the INHIBITION is reported as 27.65%. `COc1ccc(CNC(=O)NCC(=O)NC2CC2)c(C(F)(F)F)c1`: the INHIBITION was 26.6%. Regarding `Cc1nc(CN2CCN(c3cncc(Cl)n3)CC2)no1`, the INHIBITION was found to be 14.6%. For `O=C(c1cnccn1)N1CC[C@@H]2CO[C@@H](CN3CCCC3)[C@@H]2C1`, the INHIBITION is 37.8%. For `Cc1cn[nH]c1C1CCCCN1C(=O)CCc1ccc(F)cc1` (stereo not drawn), the INHIBITION is 2.6%. `CNC(=O)NC(=O)CCSCc1cc(Cl)cc2cccnc12`: the INHIBITION is listed as -51.1%.

As to `COc1ccc(C(C(=O)O)N(C)Cc2ccon2)cc1Cl` (stereo not drawn), the INHIBITION was -23.5%. The value for `CCCC(=O)N1CC[C@@H]2[C@H](CC1)N(Cc1cccc(C)n1)CCS2(=O)=O` was 57.1%; that for `CSCCC(NC(N)=O)C(=O)NCc1ccc(-n2cccn2)cc1` (stereo not drawn) was 56.6%. With `C=C(C)CN(CC)C(=O)c1cc(F)ccc1N1CCN(C)CC1`, the INHIBITION came out at 19.8%. In the case of `Cc1ccnc(NC(=O)c2[nH]nc(C(C)C)c2Br)c1`, the INHIBITION came out at 65%. The value for `COCc1noc(-c2ccc(N3CCCCC3COC)nc2)n1` (stereo not drawn) was 48.5%; that for `COC(=O)c1ccc(N(C(=O)c2ccncc2)C(C)C)c(C)c1` was 7.18%. Turning to `Cn1cc(C[C@H]2[C@H](O)CCN2CC2CC2)cn1`, the INHIBITION was 18.8%. Take `Cc1nnc(NC(=O)NCC(C)N2CCOCC2)s1` (stereo not drawn): the INHIBITION came out at 2.05%. Take `Cc1oc(-c2nc(C#N)c(NCC(C)C)o2)cc1S(=O)(=O)N1CCCC1`: the INHIBITION is recorded as 22.6%.

As to `CC1(C)COCCN1C(=O)Cc1cc(Cl)c2c(c1)OCCO2`, the INHIBITION turned out to be -117%.

As for `COc1ccc(C[C@H]2CNCC[C@@H]2OCC2CC2)cc1`, the INHIBITION is reported as -51.6%. For `Cc1noc([C@@H]2C[C@H]3CN(Cc4ccc5c(c4)OCO5)C[C@H]3O2)n1`, the INHIBITION amounted to 42.1%. On to `Cc1ccoc1C(=O)N1C[C@@H]2[C@@H](C1)OCC(=O)N2Cc1cccnc1`, for which the INHIBITION is given as 0%. `O=C(Nc1cccs1)NC(CCCO)c1ccccc1` (stereo not drawn): the INHIBITION turned out to be 24.3%. Take `Cc1nc(CN2C(=O)CCC23CCN(c2ncccn2)CC3)cs1`: the INHIBITION worked out at -38.1%.
